Hit rate of the full screen: of about 400,000 compounds, about 13,000 (3.2%) were called active. Entries that show only a call come without a potency. Not shown: some 18% with an inconclusive outcome. Calls follow the shape of the dose curve; as a rule, active = well fitted cell-killing curve with a large enough effect; inconclusive = small, poorly fitted or top-dose-only effect, or effect the other way; inactive = flat fitted curve, though single readings scatter. Only a selection was taken, and actives are over-represented in it overall.
Potency is read from the fitted curve at half-maximal effect.

This assay can be described thus: qHTS assay for MDR1-selective chemotherapeutics: Primary screen using the drug-selected MDR subline cells KB-V1. Also: nearly all actives have a fitted effect of over 60% in size. Particulars: KB-V1 MDR cells viability, CellTiter-Glo, 72 h; series mostly up to 46.1 µM. A digest of the protocol:
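In this primary screen, KB-V1 cells overexpressing P-gp are incubated with library compounds (lowest to highest concentration) for 72 h at 37 degrees C before a luminescent ATP viability read.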
Regarding `CCc1cc2c(NC3CCCC3)ncnc2s1`, the Potency result is “inactive”.

`COC(=O)[C@@]1(Cc2ccc(OC)cc2)[C@H]2c3cc(C(=O)N4CCCC4)n(Cc4ccc(OC(F)(F)F)cc4)c3C[C@H]2CN1C(=O)c1ccccc1`: the Potency is 20.6 µM (active).

In the case of `CCc1ccc(CNC(=O)C2CCCN(c3nc4ccccc4o3)C2)cc1` (centres undefined), the Potency is 14.6 µM (active).

Regarding `O=C(NNC(=O)c1ccc(Cl)nc1)c1ccc(Br)cc1`, the Potency entry is “inactive”.

For the molecule `CCCCNC(=O)c1nc(C2CCN(S(=O)(=O)c3ccc(F)c(F)c3)CC2)oc1-c1cccc(C(F)(F)F)c1`, the Potency result is “inactive”.

`O=C(OCc1cc2ccccc2[nH]c1=O)c1cccnc1`: the Potency entry was “inactive”.

In the case of `O=c1[nH]c(CN2CCN(S(=O)(=O)c3ccc4c(c3)OCCO4)CC2)nc2sc3c(c12)CCCC3`, the Potency entry is “inactive”.

`COC(=O)C(C)Oc1ccc2c(c1)O/C(=C\c1cccc(Br)c1)C2=O` (centres undefined): the Potency result was “inactive”.

For `CN(C)CCNC(=O)c1ccc(Cl)c2cc3ccccc3nc12`, the Potency is 2.06 µM (active).

`O=C1OCCC1=COCCCCOC=C1CCOC1=O`: the Potency entry was “inactive”.

For `COC(=O)[C@]12CCCCC=C1N(Cc1ccccc1)C(=O)[C@H](CC(=O)NCc1ccc(C)o1)C2`, the Potency entry is “inactive”.

Take `CCCCNC(=O)OC1CC2CC1[C@H]1CCCCN1C2=O` (some centres undefined): the Potency entry is “inactive”.

As for `COc1cc(OC)cc(C(=O)NC(C(=O)N2CCC2)C(C)C)c1` (centres undefined), the Potency result was “inactive”.

For `CC(=O)c1nn(-c2ccc(C)cc2)cc1C(=O)c1cccc(Br)c1`, the Potency result was “inactive”.

As for `Cc1ccc(Cn2c(=O)n(-c3ccc(C)cc3)c(=O)c3c2c2cc(C)ccc2n3C)cc1`, the Potency entry is “inactive”.

For `CC(C)c1cc(C(=O)N(C)C2CCCN(Cc3ccccc3F)C2)n(C)n1` (centres undefined), the Potency entry is “inactive”.

For the molecule `CCC(C)CN1C(=O)CN(S(C)(=O)=O)CC1(C)C(=O)Nc1ccc2c(c1)OCCO2` (centres undefined), the Potency result was “inactive”.

Consider `Cc1ccc(CNC(=O)CCc2c(C)nc3c(c(C)nn3-c3ccccc3)c2C)cc1`, for which the Potency result is “inactive”.

In the case of `Cc1cccc(S(=O)(=O)N(C)C[C@@H]2OCc3cnnn3CCCC(=O)N([C@H](C)CO)C[C@@H]2C)c1`, the Potency entry is “inactive”.

On to `CC1Cc2ccccc2N1C(=O)CSc1nnc(-c2ccc(S(=O)(=O)N3CCCC3)cc2)n1C` (centres undefined), for which the Potency is 16.4 µM (active).

Take `O=c1[nH]c(=O)n(Cc2ccco2)c2c1C(C(F)(F)F)(C(F)(F)F)N=C(c1ccco1)N2`: the Potency entry was “inactive”.

Consider `COc1cc(OC)c(/C=N/NC(=O)c2ccc([N+](=O)[O-])cc2)cc1Br`, for which the Potency result is “inactive”.

In the case of `COc1ccc(C2=Nc3ccccc3NC(=O)C2N(C(=O)c2cc3ccccc3[nH]2)c2ccccc2)cc1` (centres undefined), the Potency result was “inactive”.

Consider `Cc1cc(C)c(S(=O)(=O)NCC(c2ccc3c(c2)OCO3)N2CCOCC2)c(C)c1` (centres undefined), for which the Potency was 10.3 µM (active).

On to `O=C(NC1CCCC1)C1c2ccccc2OCC(=O)N1Cc1ccccc1` (centres undefined), for which the Potency result is “inactive”.

On to `CN(C)S(=O)(=O)c1cccc(NC(=O)Cc2ccsc2)c1`, for which the Potency entry was “inactive”.

`Cc1cc2nc(-c3ccc(NC(=O)c4cc5ccccc5o4)cc3)oc2cc1C`: the Potency entry is “inactive”.

Turning to `O=C(NCc1cccnc1)c1cc(C2CCCCN2C(=O)CCc2ccccc2)on1` (centres undefined), the Potency result was “inactive”.

Turning to `CCN(c1ccc2c(c1)OCO2)S(=O)(=O)c1cc(Br)cc2c1N(C(=O)C1CC1)CC2`, the Potency was 5.17 µM (active).

Take `COc1ccc(CN(C)C(=O)CC(c2ccccc2)c2ccccc2)cc1`: the Potency result was “inactive”.

As to `O=C(NC1CCCCC1)C(c1cc2ccccc2o1)n1c(=O)c(-c2ccco2)nc2ccccc21` (centres undefined), the Potency entry was “inactive”.

With `O=C(C[C@H]1C[C@@H]2c3cc(NC(=O)C4CCC4)ccc3O[C@@H]2[C@H](CO)O1)NC1CCCCC1`, the Potency result was “inactive”.

As to `COc1ccc(/C=C/c2ccccn2)cc1OC`, the Potency entry was “inactive”.

In the case of `COc1ccc(C)cc1N(CC(=O)N1CCC(C)CC1)S(=O)(=O)c1ccc(C)cc1`, the Potency result was “inactive”.

Take `COc1cc(-c2c(-c3ccc4c(c3)OCO4)noc2C)ccc1F`: the Potency is 5.8 µM (active).

Take `Cc1ccc(-n2ncc3c(N4CCC(C(N)=O)CC4)ncnc32)cc1`: the Potency entry was “inactive”.

On to `CCCNC(=O)c1cc(C2CCCN(C(=O)c3ccc4c(c3)CCO4)C2)on1` (centres undefined), for which the Potency entry is “inactive”.

As to `COc1ccc(C(CCNCc2ccccc2F)c2ccc(F)cc2)cc1` (centres undefined), the Potency was 14.6 µM (active).

As to `CC1Cc2ccccc2N1C(=O)CSc1nc2ccccc2o1` (centres undefined), the Potency was 14.6 µM (active).

Consider `COc1ccc(CCNC(=O)COC(=O)Cc2ccccc2F)cc1`, for which the Potency entry is “inactive”.

For `Cc1ccc(NC(=O)CSc2cccc3cccnc23)c(C)c1`, the Potency entry was “inactive”.

For `O=C(O)C1CCCN1c1nc(Cl)ccc1[N+](=O)[O-]` (centres undefined), the Potency entry was “inactive”.

For the molecule `N#Cc1c(-c2ccccc2)nc(SCc2cccc(C(F)(F)F)c2)[nH]c1=O`, the Potency result is “inactive”.

On to `O=C(NCc1ccccn1)[C@@H]1CCCN1C(=O)[C@@H]1CCCN1C(=O)c1ccccc1`, for which the Potency entry was “inactive”.

`CC(=O)c1cccc(-c2cnc3c(NC=O)cc(-c4cccc(C(=O)N(C)C)c4)cn23)c1`: the Potency result is “inactive”.

For the molecule `C[C@H]1CN([C@@H](C)CO)C(=O)c2cc(-c3cccc(F)c3)cnc2O[C@@H]1CN(C)S(C)(=O)=O`, the Potency entry was “inactive”.

Take `CCN(CC)c1nc(C#N)nc(OC)n1`: the Potency entry is “inactive”.

Take `COc1ccccc1-n1c(SCC(=O)Nc2ccc(Cl)cc2)nc(O)c(Cc2ccccc2)c1=O`: the Potency entry was “inactive”.

`O=S1(=O)CC(N2CCN(CCO)CC2)CN1C1CCCC1` (centres undefined): the Potency entry is “inactive”.

Take `CCn1c(C)c(C)c2cc(C(=O)N3CCN(c4cccc(C)c4C)CC3)ccc21`: the Potency result is “inactive”.

In the case of `COc1ccc(C(=O)CC(=O)C(=O)Nc2cc([N+](=O)[O-])ccc2OC)cc1`, the Potency result is “inactive”.

On to `CC1(C)N=C(SCc2ccccc2Cl)c2ccccc2N1`, for which the Potency entry was “inactive”.

Turning to `COc1ccc(C(C)(O)c2nc(-c3ccc(C)c(C)c3)cs2)cc1` (centres undefined), the Potency result was “inactive”.

In the case of `COc1ccccc1NC(=O)CN(c1ccccc1OC)S(=O)(=O)c1ccccc1`, the Potency result was “inactive”.

In the case of `O=C(Nc1ccc(N2CCOCC2)cc1)c1cccc2c(-c3ccc(F)c(F)c3)coc12`, the Potency result was “inactive”.

As for `CC(Sc1nnc(C2CC2)n1C1CC1)C(=O)Nc1ccc(C(N)=O)cc1` (centres undefined), the Potency entry was “inactive”.

For `CCC1CN(S(=O)(=O)c2cc(-c3cc(C)no3)ccc2C)c2cc(C)ccc2O1` (centres undefined), the Potency entry was “inactive”.

Consider `COc1cccc(-c2ccc(SCC(=O)N3CCN(c4ccccc4)CC3)nn2)c1`, for which the Potency is 14.6 µM (active).

Regarding `N#Cc1ccc(OC2=NS(=O)(=O)c3ccccc32)cc1`, the Potency result was “inactive”.

Turning to `O=C(OCc1cn([C@@H]2C[C@H](c3ccc(Cl)cc3)N(Cc3cccs3)C[C@H]2O)nn1)c1ccccc1`, the Potency result was “inactive”.

`CC(=O)NCCNC(=O)c1cc(-c2cccc3ccccc23)nc2ccccc12`: the Potency entry is “inactive”.

For the molecule `Cc1ccccc1S(=O)(=O)NC(=O)C1(C)CCN1C(=O)C1(c2ccccc2)CCCC1` (centres undefined), the Potency entry is “inactive”.

As to `CCc1nc2c(OCCOc3ccccc3)cccn2c1N(C=O)Cc1ccc(OC)cc1`, the Potency result was “inactive”.

As to `Cc1cccc(N2CCN(c3ccc(C(=O)O)cc3NC(=O)c3ccccc3F)CC2C)c1` (centres undefined), the Potency result was “inactive”.

On to `Cc1cccc(S(=O)(=O)N(C)C[C@H]2OCc3cnnn3CCCC(=O)N([C@@H](C)CO)C[C@H]2C)c1`, for which the Potency result was “inactive”.

On to `Cc1ccc(C(NC(=O)C2CCN(CCOc3ccc(Cl)cc3Cl)CC2)c2ccccn2)cc1` (centres undefined), for which the Potency entry was “inactive”.

`COc1ccc2c(c1)CCc1cn3ncc(C#N)c3nc1-2`: the Potency is 1.3 µM (active).

On to `C[C@@H]1CN([C@@H](C)CO)S(=O)(=O)c2ccc(-c3ccc(C(=O)N(C)C)cc3)cc2O[C@@H]1CN(C)Cc1ccccc1C(=O)O`, for which the Potency result is “inactive”.

On to `CCOC(=O)C1CCCN(C(=O)c2cccc(S(=O)(=O)N3CCOCC3)c2)C1` (centres undefined), for which the Potency entry was “inactive”.

Turning to `CNC(=S)NNC(=O)c1ccc(N(C)C)cc1`, the Potency was 11.6 µM (active).

Consider `O=c1cc(CCl)nc2scc(-c3ccccc3)n12`, for which the Potency result was “inactive”.

With `CC(C)CCC(=O)Nc1cc(S(=O)(=O)N2CCOCC2)ccc1N1CCCC1`, the Potency result was “inactive”.

For `N#Cc1ccc[n+](CC(=O)c2ccc(F)cc2)c1`, the Potency entry is “inactive”.

Consider `O=C(CN(c1ccccc1)S(=O)(=O)c1ccc(Cl)cc1)Nc1ccccc1C(=O)N1CCCC1`, for which the Potency is 5.8 µM (active).

For the molecule `Cn1c(CCN2CCCCCC2)nc2cc(NC(=O)Nc3ccccc3)ccc21`, the Potency entry was “inactive”.

Regarding `Cc1ccc(C(=O)N/C(=C/c2ccc(-c3cccc([N+](=O)[O-])c3)o2)C(=O)NCCCN(C)C)cc1`, the Potency entry was “inactive”.

With `CCCCCCCCN1C(=O)[C@H](CC(=O)NCc2cccc3ccccc23)C[C@@]2(C(=O)OC)CCCCC=C12`, the Potency result is “inactive”.

Consider `CCC(=O)NCc1cc(-c2nn(C)c(=O)c3ccccc23)ccc1OC`, for which the Potency result is “inactive”.

`O=C(C1CC1)N1CCN=C1SCc1ccc(Cl)cc1`: the Potency result is “inactive”.

`COc1ccc(CNC(=O)[C@H](Cc2c[nH]c3ccccc23)NC(C)=O)cc1OC`: the Potency result is “inactive”.

As to `CCCCC(=O)N(C)c1c(CC)nc2c(OCc3ccc(S(C)(=O)=O)cc3)cccn12`, the Potency result is “inactive”.

For the molecule `C[C@@H]1CN([C@@H](C)CO)C(=O)CCCn2nncc2CO[C@H]1CN(C)C(=O)Nc1ccc(C(F)(F)F)cc1`, the Potency result is “inactive”.

In the case of `COc1ccc(OC)c(-n2nnc3c(sc4nc(C)c(Br)c(C)c43)c2=O)c1`, the Potency result is “inactive”.

Regarding `Cc1ccc(C)c(NC(=O)CCC(=O)NNC(=O)c2cccs2)c1`, the Potency entry is “inactive”.

Consider `Cc1ccc(OCC(=O)NC(C)c2ccccc2)cc1C` (centres undefined), for which the Potency result is “inactive”.

For `CC(C)(C)OC(=O)N1CCC(c2c(C(=O)Nc3ccc4c(c3)OCO4)cnn2-c2ccccc2)CC1`, the Potency result was “inactive”.

Take `O=C(Nc1cccc2cccnc12)c1cccc(Cl)c1`: the Potency entry was “inactive”.

Consider `Nc1ncnc2c1ncn2[C@@H]1O[C@H](C(=O)N2CCSC2)[C@@H](O)[C@H]1O`, for which the Potency entry is “inactive”.

Turning to `O=C(Nc1ccc2c(c1)OCCO2)C1c2ccccc2OCC(=O)N1Cc1ccccn1` (centres undefined), the Potency entry is “inactive”.

With `Cc1ccc(Nc2c3c(nc4ccccc24)CCC3)cc1`, the Potency is 5.8 µM (active).

Regarding `COc1ccc(CCN(C(=O)COc2ccccc2)c2nc(-c3ccccc3)cs2)cc1OC`, the Potency is 5.8 µM (active).

`Cn1c(=O)[nH]c(=O)c2c1nc(CN1CCN(c3ccccc3F)CC1)n2CCc1ccccc1`: the Potency result was “inactive”.

Consider `CC(=O)Nc1cccc(Nc2ccc(C#N)cc2)c1`, for which the Potency entry was “inactive”.

On to `O=C(c1cccc(S(=O)(=O)Nc2ccccc2Cl)c1)N1CCN(C(=O)c2ccco2)CC1`, for which the Potency entry is “inactive”.

With `COc1ccc(-c2ccc(CN3C(C(C)C)C(=O)N(Cc4cn(CC5CCCCC5)nn4)CCS3(=O)=O)cc2)cn1` (centres undefined), the Potency result is “inactive”.

Regarding `O=C(NCc1ccc(F)cc1)c1cc(C2CCCCN2C(=O)c2ccccn2)on1` (centres undefined), the Potency result is “inactive”.

Regarding `CCOC(=O)c1c(NC(=O)CSc2nnc(CN3CCOCC3)n2C)sc2c1CCCC2`, the Potency is 5.8 µM (active).

In the case of `COc1ccc2c(c1)O/C(=C\c1ccccc1O)C2=O`, the Potency result is “inactive”.

Take `Cc1cc(C)cc(NC(=O)CSCc2cnn(-c3ccccc3)c2-n2cccc2)c1`: the Potency was 18.4 µM (active).

As to `C#CCNC(=O)C[C@@H]1C[C@@]2(C(=O)OCC)CCCC=C2N(Cc2ccco2)C1=O`, the Potency result is “inactive”.

For `O=C(NC(c1ccc(Cl)cc1)c1cnccn1)C1CCN(Cc2ccc(Cl)cc2)CC1` (centres undefined), the Potency entry is “inactive”.

`Cc1ccc(S(=O)(=O)N[C@H](CO)C(C)C)cc1`: the Potency entry was “inactive”.

For the molecule `CCc1ccc(NC(=O)CSc2nc3ccccc3c(=O)n2CCN2CCOCC2)cc1`, the Potency was 8.2 µM (active).

For `CN(c1ccccc1)S(=O)(=O)c1ccc(C(=O)NCCc2ccccc2)cc1`, the Potency entry is “inactive”.

The values above are taken from PubChem BioAssay AID1347076 (National Center for Advancing Translational Sciences (NCATS), 2019).
